We go through 40 compounds from PubChem BioAssay AID493169 (National Center for Advancing Translational Sciences (NCATS), 2011).

SMILES strings stand for the structures. Records with an inconclusive call do not appear. Activity calls are given as the source filed them. Calls come from the whole dose curve; as a rule, active = well fitted inhibition curve with a large enough effect; inconclusive = small, poorly fitted or top-dose-only effect; inactive = flat fitted curve, though single readings scatter.
% is set by controls: 0 for no effect and ±100 for the full control effect; potency is the fitted concentration of half-maximal effect.

This test is described as follows: CHOP2 Reporter Counterscreen Assay for Inhibitors of Ubiquitin-specific Protease USP2a.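 Note: activated enterokinase alone at 50 pM in a cell-free format rather than USP2a or CHOP2; nearly all actives have a fitted effect of over 55% in size.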 The settings on record: purified enterokinase, fluorogenic substrate, 485/531 nm; series mostly up to 38.3 µM; activity change, negative = inhibition: at the top concentration. The procedure, abridged:
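Fluorescence (485/531 nm) read 10 min after adding 25nM reporter substrate to 50 pM activated EK preincubated 30 min RT with compound; Tris pH 8.0/CaCl2/CHAPS buffer. Data normalized to buffer-alone inhibition; concentration-response curves fitted.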
On the technique in general: Counterscreens check selectivity or assay interference.
For `COc1cc(C)ccc1OCCOc1cc(C)ccc1Cl`, the “activity change, negative = inhibition” value was 0.822% (inactive).
Take `Cc1ccc(Nc2nc(N)nc(CN3CCN(C(=O)c4ccco4)CC3)n2)cc1Cl`: the “activity change, negative = inhibition” value is -5.49% (inactive).
On the same count and under the same terms, in the case of `Cc1ccc([C@H]2C(C(=O)O)=CC[C@@H](c3ccc(Cl)cc3)N2S(=O)(=O)c2ccc(C)cc2)cc1` it was -10.9% (inactive).
On to `O=C(Nc1ccc(C2=NCCN2)cc1)c1ccc(C(=O)Nc2ccc(C3=NCCN3)cc2)c([N+](=O)[O-])c1`, for which the Potency is 7.94 µM (active).
Take `COc1cc(C)c(S(=O)(=O)NCc2ccc3c(c2)OCO3)cc1C`: the “activity change, negative = inhibition” value was 5.07% (inactive).
As for `COc1cc(C2C(C#N)=C(N)Oc3c2ccc2ccccc32)ccc1OCC(=O)Nc1cccc(C)c1` (stereo not given), the “activity change, negative = inhibition” value is 2.73% (inactive).
Take `COc1ccc(-c2[nH]ncc2/C=C(/C#N)C(=O)NC2CCCCC2)cc1`: the “activity change, negative = inhibition” value is 6.31% (inactive).
In the case of `C=CCn1c(Br)nc2c1c(=O)n(C)c(=O)n2C`, the “activity change, negative = inhibition” value is 11.7% (inactive).
As to `CCOC(=O)CCCNC(=O)COC(=O)c1cccc(C)c1O`, the “activity change, negative = inhibition” value was 5.39% (inactive).
With `NC(=O)c1ncc(C(F)(F)F)cc1Oc1cccc(F)c1`, the “activity change, negative = inhibition” value was -0.938% (inactive).
Regarding `O=C(Nc1nnc(-c2cccs2)o1)c1cccc(Oc2ccccc2)c1`, the “activity change, negative = inhibition” value is -2.38% (inactive).
For the compound `Cc1ccc(N=C2NC(=O)/C(=C/C=C/c3ccco3)S2)cc1C`, the Potency was 8.91 µM (active).
For `CC(=O)c1c(N2CCCC2)[nH]c(-c2ccccc2)nc1=S`, the “activity change, negative = inhibition” value is 0.802% (inactive).
Consider `CCOc1ccc(NC(=O)c2ccc(NC(=O)COC(=O)c3ccc(NC(=O)CC#N)cc3)cc2)cc1`, for which the Potency is 2.82 µM (active).
Turning to `CCOC(=O)N1CCN(C(=O)CN(c2ccc(C)c(C)c2)S(=O)(=O)c2ccccc2)CC1`, the “activity change, negative = inhibition” value is -3.06% (inactive).
For `CSCCC(NC(=O)c1cc(C(C)(C)C)oc1C)C(=O)O` (stereo not given), the “activity change, negative = inhibition” value was 2.06% (inactive).
Consider `COCCCNC(=O)C1CCN(c2nc(C)cc(C)n2)CC1`, for which the “activity change, negative = inhibition” value is -0.985% (inactive).
Take `N#Cc1cc(Sc2ccccn2)c(Sc2ccccn2)cc1C#N`: the “activity change, negative = inhibition” value is 0.037% (inactive).
With `Cc1ccc(NC(=O)Cn2nc(C)c3ccccc3c2=O)cc1F`, the “activity change, negative = inhibition” value is 4.42% (inactive).
Consider `Cc1ccc(C(=O)N(C)CC(=O)Nc2cccc(C)c2C)o1`, for which the “activity change, negative = inhibition” value is 7.01% (inactive).
Regarding `CCN(CC(=O)Nc1ccc(NC(C)=O)cc1)C(=O)c1ccc(N2CCC(C)CC2)c([N+](=O)[O-])c1`, the “activity change, negative = inhibition” value is -7.26% (inactive).
On the same count and under the same terms, the result for `CCC(=O)c1ccc(OCC(=O)NC2CCN(Cc3ccccc3)CC2)cc1` reads -0.493% (inactive); that for `CC(C)OCCCNC(=O)c1c(N)n(/N=C/c2ccccn2)c2nc3ccccc3nc12`, -2.23% (inactive); that for `CCOc1ccc(S(=O)(=O)N(CC(=O)O)c2ccccc2)cc1`, 2.04% (inactive).
As to `C=CC[C@H](CC(=O)N[C@H](CO)Cc1ccccc1)C(=O)N[C@H](COC(=O)[C@@H](CC=C)CC(=O)OC(C)(C)C)Cc1c[nH]c2ccccc12`, the “activity change, negative = inhibition” value is -3.18% (inactive).
Regarding `Cc1nc2cc3ccccc3cc2c(=O)[nH]1`, the “activity change, negative = inhibition” value was -3.45% (inactive).
Turning to `CCCC(=O)Nc1ccc(N2CCN(C(=O)c3cc4ccccc4o3)CC2)cc1`, the “activity change, negative = inhibition” value was 5.53% (inactive).
Turning to `CCN(CC)S(=O)(=O)c1ccc(Cl)c(NC(=O)COC(=O)c2c(C)noc2C)c1`, the “activity change, negative = inhibition” value was 0.267% (inactive).
For `C#CCOCCOCCOCCNc1nc(N2CCN(C(=O)CCCCCCCCCCNC(=O)[C@H](CO)n3cc(CCCSC)nn3)CC2)nc(N2CCN(C(=O)CCCCCCCCCCNC(=O)[C@H](CCCN=C(N)N)n3cc(C[C@@H](C)CC)nn3)CC2)n1`, the Potency was 3.98 µM (active).
As for `CCCCC1NC(C(=O)O)CS1` (stereo not given), the “activity change, negative = inhibition” value is 2.37% (inactive).
On the same count and under the same terms, the result for `Cc1ccc(S(=O)(=O)Nc2ccc(N3CCOCC3)cc2)cc1` reads 1.6% (inactive).
Still for that read-out and setting: in the case of `CCOc1ccccc1C(=O)N[C@H](C(=O)Nc1ccc(OC)c(S(=O)(=O)N2CCOCC2)c1)C(C)C` it was 0.625% (inactive).
As for `COc1cccc(OC)c1-c1nn2c(-c3cc(-c4ccccc4)n[nH]3)nnc2s1`, the Potency was 5.62 µM (active).
As for `COc1ccc(N(C(=O)C(C)C)S(=O)(=O)c2ccc(Cl)cc2)cc1`, the “activity change, negative = inhibition” value is -1.76% (inactive).
Take `Cc1ccc(C(=O)O/N=C/c2c(C(F)(F)F)nn(C)c2Sc2ccc(Cl)cc2)cc1`: the “activity change, negative = inhibition” value was -0.861% (inactive).
`CCC(C)(C(=O)NC1CCCCC1)N(C(=O)C1CCC(=O)N1)c1ccccc1` (stereo not given): the “activity change, negative = inhibition” value is -1.78% (inactive).
Still for that read-out and setting: the result for `C=CCn1c(N)c(C(=O)NCc2cccnc2)sc1=S` reads 12.9% (inactive).
As for `Cc1ccc2oc(=O)c3cnn(CC(=O)NCCCOC(C)C)c3c2c1`, the “activity change, negative = inhibition” value was -0.662% (inactive).
For `Cc1cc(-c2csc(NCc3ccccc3)n2)c(C)n1C`, the Potency was 12.6 µM (active).
As for `Cc1cnc(N)c2c(=O)oc3ccccc3c12`, the “activity change, negative = inhibition” value is 1.83% (inactive).
